Source: PubChem BioAssay AID2284205 (EPA ToxCast)
Active and inactive are the calls of the source. The calls were made as follows: active = hit-call score of the fitted dose curve at least 0.9, where 1 is the maximum; inactive = score below 0.9.

Molecular target: Peroxisome proliferator-activated receptor gamma (Homo sapiens) (UniProt P37231)
Test: ERF_TW_NR_hPPARG: Eurofins (ERF) Nuclear Receptor (NR) Radioligand Binding LeadHunter Assay for human Peroxisome Proliferator-activated Receptor gamma (PPARg) Agonism, conducted at Taiwan lab site
Procedure: ERF_TW_NR_hPPARG is a biochemical, single-readout assay that uses extracted gene-proteins in a cell-free assay. Measurements were taken 24 hour after chemical dosing in a 96-well plate. See PPARgamma Human NHR Binding (Agonist Radioligand) Assay, Panlabs.ERF_TW_NR_hPPARG is an assay component calculated from the ERF_TW_NR_hPPARG assay. It is designed to measure radioligand binding using a type of binding reporter as detected by scintillation counting with radiometry technology.Data from the assay component ERF_TW_NR_hPPARG was analyzed at the assay endpoint, ERF_TW_NR_hPPARG, in the positive analysis fitting direction relative to DMSO as the negative control and baseline of activity. Using a type of binding receptor, gain-of-signal activity can be used to understand changes in binding receptor as they relate to gene PPARG.To generalize the intended target to other relatable targets, this assay endpoint is annotated to the nuclear receptor intended target family, where the subfamily is non-steroidal.
Human recombinant PPARgamma-LBD expressed in insect cells are used in modified Tris-HCl buffer pH 7.2. A 0.03 ug aliquot is incubated with 5 nM [3H]Rosiglitazone and 1 ug anti-GST antibody for 24 hours at 4C. Non-specific binding is estimated in the presence of 10 uM rosiglitazone. Receptors are counted to determine [3H]Rosiglitazone specifically bound. […]

Peroxisome proliferator-activated receptor gamma (Homo sapiens), sequence (P37231 whole entry, looked up): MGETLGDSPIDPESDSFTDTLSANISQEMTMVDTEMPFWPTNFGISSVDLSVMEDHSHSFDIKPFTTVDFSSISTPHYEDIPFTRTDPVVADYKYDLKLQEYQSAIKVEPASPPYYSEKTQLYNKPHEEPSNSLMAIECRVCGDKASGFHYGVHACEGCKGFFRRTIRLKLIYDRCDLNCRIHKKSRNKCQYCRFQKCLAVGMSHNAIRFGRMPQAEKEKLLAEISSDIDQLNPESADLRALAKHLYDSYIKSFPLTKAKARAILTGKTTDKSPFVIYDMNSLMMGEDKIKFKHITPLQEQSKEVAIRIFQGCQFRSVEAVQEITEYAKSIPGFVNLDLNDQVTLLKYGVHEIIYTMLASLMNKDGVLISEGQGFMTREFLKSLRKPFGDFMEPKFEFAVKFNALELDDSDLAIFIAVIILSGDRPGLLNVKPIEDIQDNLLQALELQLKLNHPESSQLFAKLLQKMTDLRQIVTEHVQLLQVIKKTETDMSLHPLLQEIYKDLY

Row | SMILES | AC50
1 | COC(=O)C(F)(F)C(F)(F)OC(F)(C(F)(F)F)C(F)(F)OC(F)=C(F)F (configuration not stated) | 3.72 µM (active)
2 | O=C(O)C(F)(F)C(F)(F)C(F)(F)C(F)(F)C(F)(F)C(F)(F)C(F)(F)C(F)(F)F | 18.6 µM (active)
